From PubChem BioAssay (NCATS)
Results filed as inconclusive are left out. Activity calls are given as the source filed them. Calls follow the shape of the dose curve; as a rule, active = well fitted cell-killing curve with a large enough effect; inconclusive = small, poorly fitted or top-dose-only effect; inactive = flat fitted curve, though single readings scatter.

Assays:
[1] = Cell Viability - LYMP2-019 (AID 973); also: nearly all actives have a fitted effect of over 55% in size
Summary of the method: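 Cytotoxicity is scored as a concentration-dependent drop in cellular ATP after cells (2500/well) receive compound for 24 hr at 37 C. Tetraoctylammonium bromide serves as positive control.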

[2] = Cell Viability - LYMP2-021 (AID 974);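 also: compound exposure lasts 24 hours at 37 °C; nearly all actives have a fitted effect of over 55% in size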
Summary of the method: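 Loss of cellular ATP, measured with a luciferase-based CellTiter-Glo readout, serves as the toxicity signal in human lymphoblastoid cells treated for 24 hours at 37 C. Potency is reported as AC50 from a standard Hill model.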

[3] = Cell Viability - LYMP2-023 (AID 975);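 also: cellular ATP measured by luciferase luminescence as viability proxy; series mostly up to about 92 µM; nearly all actives have a fitted effect of over 55% in size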
Summary of the method: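 Steps: seed 2500 human lymphoblastoid cells per well, incubate 5 hr at 37 C, add compound for 24 hr at 37 C, add CellTiter-Glo, hold 30 min at room temperature, read luminescence. AC50 derived by Hill modelling.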

[4] = Cell Viability - LYMP2-025 (AID 976); also: series mostly up to about 92 µM
Summary of the method: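 Acute cytotoxicity is scored as a concentration-dependent fall in intracellular ATP, measured by luciferase luminescence, in human lymphoblastoid LYMP2-025 cells exposed to compound for 24 hours at 37 C. AC50 values come from standard Hill fits.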

[5] = Cell Viability - LYMP2-002 (AID 977);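 also: series mostly up to about 92 µM; compound exposure lasted 24 h at 37 °C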
Summary of the method: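 Human lymphoblastoid cells (2500/well) in complete medium were preincubated 5 hr at 37 C, then exposed to compounds for 24 hr at 37 C. Intracellular ATP was read by CellTiter-Glo luminescence; AC50 came from Hill-equation concentration-response fits.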

[6] = Cell Viability - LYMP2-006 (AID 978); also: series mostly up to about 92 µM; nearly all actives have a fitted effect of over 60% in size
Summary of the method: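 Human lymphoblastoid cells (LYMP2-006), 2500/well in complete medium, were treated with compound for 24 hr at 37 C. Cellular ATP was read by CellTiter-Glo luminescence after 30 min, and AC50 values came from Hill-equation fits of concentration-response data.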

[7] = Cell Viability - LYMP2-007 (AID 979);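 also: cells exposed to compound for 24 h before reading; nearly all actives have a fitted effect of over 60% in size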
Summary of the method: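 Cells are seeded at 2500 per well and rested 5 hr. Compounds are then added over a concentration series for 24 hr at 37 C. CellTiter-Glo is added for 30 min at room temperature before luminescence reading.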

[8] = Cell Viability - LYMP2-008 (AID 980); also: nearly all actives have a fitted effect of over 60% in size
Summary of the method: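 Cells seeded at 2500/well and rested 5 hr at 37 C; compounds added over a concentration range and incubated 24 hr at 37 C; CellTiter-Glo added, 30 min at room temperature; luminescence read and AC50 fitted with Hill model.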

[9] = Cell Viability - LYMP2-010 (AID 981); also: nearly all actives have a fitted effect of over 55% in size
Summary of the method: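 Steps: seed 2500 LYMP2-010 cells per well; incubate 5 hr at 37 C; add compound; incubate 24 hr at 37 C; add CellTiter-Glo, wait 30 min at room temperature; read luminescence. Concentration-response fitted to Hill equation for AC50.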

[10] = Cell Viability - LYMP2-012 (AID 982)
[11] = Cell Viability - LYMP2-014 (AID 983); also: series mostly up to about 92 µM; nearly all actives have a fitted effect of over 50% in size
Summary of the method: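 Cells are plated at 2500/well and left 5 hr at 37 C. Compounds are added across a concentration range and incubated 24 hr at 37 C in complete medium. CellTiter-Glo is added, and luminescence is read after 30 min at room temperature.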

[12] = Cell Viability - LYMP2-016 (AID 984); also: nearly all actives have a fitted effect of over 55% in size
Summary of the method: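 Human lymphoblastoid LYMP2-016 cells, 2500 per well, treated with compounds for 24 h at 37 C. Viability read as intracellular ATP by CellTiter-Glo luminescence after 30 min at room temperature; AC50 from Hill fits of concentration-response.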

[13] = Cell Viability - LYMP2-018 (AID 985);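 also: compound exposure lasted 24 hr at 37 °C; nearly all actives have a fitted effect of over 50% in size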
Summary of the method: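 Seed 2500 lymphoblastoid cells per well, incubate 5 hr at 37 C, add compound and incubate 24 hr at 37 C, add CellTiter-Glo, wait 30 min at room temperature, then read luminescence.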

[14] = Cell Viability - LYMP2-020 (AID 986)
Summary of the method: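 Seed 2500 cells per well and incubate 5 hr at 37 C. Add compounds at a concentration series and incubate 24 hr at 37 C. Add CellTiter-Glo, wait 30 min at RT, read luminescence, and fit a Hill curve for AC50.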

[15] = Cell Viability - LYMP2-022 (AID 987); also: nearly all actives have a fitted effect of over 55% in size
Summary of the method: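 Cells were seeded at 2500 per well, rested 5 hr at 37 C, and treated with titrated compounds for 24 hr at 37 C. Cellular ATP was then quantified by luciferase luminescence, and AC50 values were derived from Hill-modelled concentration-response curves.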

[16] = Cell Viability - LYMP2-024 (AID 988); also: nearly all actives have a fitted effect of over 60% in size
Summary of the method: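 qHTS cytotoxicity, human lymphoblastoid line, complete medium; 24 h cpd treatment, 37 C; CellTiter-Glo ATP luminescence readout; tetraoctylammonium bromide positive control; AC50 via Hill fit.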

[17] = Cell Viability - LYMP2-026 (AID 989); also: nearly all actives have a fitted effect of over 50% in size
Summary of the method: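 Cells are seeded at 2500 per well and held 5 hr at 37 C. Compounds are added in concentration series for 24 hr, then CellTiter-Glo reagent is applied and luminescence read.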

[18] = Cell Viability - LYMP1-002 - Assay at 24 hr (AID 993)
Summary of the method: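 Acute toxicity is measured as concentration-dependent loss of cellular ATP in a human lymphoblastoid line (Coriell LYMP1-002) after 24 h treatment in complete medium. ATP is quantified by luciferase luminescence and AC50 derived by Hill modelling.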

[19] = Cell Viability - LYMP1-002 - Assay at 40 hr (AID 994); also: nearly all actives have a fitted effect of over 60% in size
Summary of the method: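 Cells are plated at 2500 per well and rested 5 hr at 37 C. Compounds are added and incubated 40 hr at 37 C. CellTiter-Glo reagent is added for 30 min at room temperature before luminescence is read.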

Measured: outcome

CO[C@H]1/C=C/O[C@@]2(C)Oc3c(C)c(O)c4c(O)c(c(/C=N/N5CCN(C)CC5)c(O)c4c3C2=O)NC(=O)/C(C)=C\C=C\[C@H](C)[C@H](O)[C@@H](C)[C@@H](O)[C@@H](C)[C@H](OC(C)=O)[C@@H]1C
inactive: all assays above
